This note sets out measurements from publication PMC7862700, “An all-to-all approach to the identification of sequence-specific readers for epigenetic DNA modifications on cytosine”.

Common to all, as to experiment: DAPPL (digital affinity profiling via proximity ligation, sequencing); 10 mM Tris-HCl pH 7.5, 50 mM NaCl, 1 mM DTT, 4% glycerol, room temperature, 30 min; GST-TFs on glutathione beads, 16-mer random dsDNA library, 0.1% formaldehyde crosslink after washing; high values mean tight binding
In one test the target is HSF1 (Homo sapiens, UniProt Q00613 1-529). The conditions noted are these: protein: recombinant; tags: N-terminal GST; chain copies: 3; dsDNA, one strand shown. The gist of the method:
(§1)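 A tag-only sample was pooled with DNA-barcoded human transcription factors that had been expressed in yeast as GST fusions and captured on glutathione beads. The pools were incubated for 30 min at room temperature with 200 nmole of a random double-stranded 16-mer DNA library in Tris/NaCl/DTT/glycerol buffer, then washed, crosslinked with 0.1% formaldehyde, proximity-ligated (BsaI/T4 ligase, 1 h, 37 °C), PCR-amplified and sequenced on an Illumina NextSeq500. Binding signal is each hexamer's read frequency for a factor divided by its frequency for the tag-only sample.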

In the next test the target is ELF4 (Homo sapiens, UniProt Q99607 1-663). The conditions noted are these: protein: recombinant; tags: N-terminal GST; dsDNA, one strand shown. The gist of the method:
as §1

A further test addresses T1, ERF (Homo sapiens, UniProt P50548 1-548).
T1 sequence: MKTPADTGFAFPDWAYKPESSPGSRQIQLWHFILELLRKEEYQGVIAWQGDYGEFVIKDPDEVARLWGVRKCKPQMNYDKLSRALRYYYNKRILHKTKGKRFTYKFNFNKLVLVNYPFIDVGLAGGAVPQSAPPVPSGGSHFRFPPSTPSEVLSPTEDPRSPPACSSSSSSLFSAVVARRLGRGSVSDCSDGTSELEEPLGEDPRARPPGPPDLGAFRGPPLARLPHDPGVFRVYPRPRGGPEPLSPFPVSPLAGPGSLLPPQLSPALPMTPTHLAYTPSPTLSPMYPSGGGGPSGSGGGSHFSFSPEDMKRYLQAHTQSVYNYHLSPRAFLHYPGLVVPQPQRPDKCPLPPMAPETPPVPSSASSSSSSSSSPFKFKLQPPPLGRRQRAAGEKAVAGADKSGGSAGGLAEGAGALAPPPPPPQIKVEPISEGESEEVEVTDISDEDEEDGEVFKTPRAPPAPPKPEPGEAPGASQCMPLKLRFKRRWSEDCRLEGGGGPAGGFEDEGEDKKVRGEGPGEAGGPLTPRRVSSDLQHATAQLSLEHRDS
The conditions noted are these: protein: recombinant; tags: N-terminal GST; dsDNA, one strand shown. The gist of the method:
as §1

Another test has as its target T2, ETV3L (Homo sapiens, UniProt Q6ZN32 1-361).
T2 sequence: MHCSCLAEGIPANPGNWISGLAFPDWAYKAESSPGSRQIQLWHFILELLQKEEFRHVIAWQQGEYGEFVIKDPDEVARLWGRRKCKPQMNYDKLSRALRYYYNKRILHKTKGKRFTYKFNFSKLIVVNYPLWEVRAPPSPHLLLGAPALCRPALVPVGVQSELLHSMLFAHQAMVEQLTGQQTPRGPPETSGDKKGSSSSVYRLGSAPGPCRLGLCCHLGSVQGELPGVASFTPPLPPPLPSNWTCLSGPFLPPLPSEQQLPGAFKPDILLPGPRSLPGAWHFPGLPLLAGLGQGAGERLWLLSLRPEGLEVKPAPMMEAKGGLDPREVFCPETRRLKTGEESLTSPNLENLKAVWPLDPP
The conditions noted are these: protein: recombinant; tags: N-terminal GST; dsDNA, one strand shown. The gist of the method: as §1

In the next test the target is T3, ETV7 (Homo sapiens, UniProt Q9Y603 1-341).
T3 sequence: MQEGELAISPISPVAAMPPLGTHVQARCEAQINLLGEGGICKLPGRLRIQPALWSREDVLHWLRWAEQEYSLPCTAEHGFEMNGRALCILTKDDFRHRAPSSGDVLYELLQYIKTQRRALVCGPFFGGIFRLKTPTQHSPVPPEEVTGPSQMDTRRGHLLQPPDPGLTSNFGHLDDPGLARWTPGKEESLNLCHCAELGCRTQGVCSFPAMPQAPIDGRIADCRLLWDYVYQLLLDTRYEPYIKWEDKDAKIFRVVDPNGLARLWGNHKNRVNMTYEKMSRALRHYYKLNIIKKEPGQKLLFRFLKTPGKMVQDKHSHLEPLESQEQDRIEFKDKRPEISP
The conditions noted are these: protein: recombinant; tags: N-terminal GST; dsDNA, one strand shown. The gist of the method: as §1

Another test deals with T4, ELK3 (Homo sapiens, UniProt P41970 1-407).
T4 sequence: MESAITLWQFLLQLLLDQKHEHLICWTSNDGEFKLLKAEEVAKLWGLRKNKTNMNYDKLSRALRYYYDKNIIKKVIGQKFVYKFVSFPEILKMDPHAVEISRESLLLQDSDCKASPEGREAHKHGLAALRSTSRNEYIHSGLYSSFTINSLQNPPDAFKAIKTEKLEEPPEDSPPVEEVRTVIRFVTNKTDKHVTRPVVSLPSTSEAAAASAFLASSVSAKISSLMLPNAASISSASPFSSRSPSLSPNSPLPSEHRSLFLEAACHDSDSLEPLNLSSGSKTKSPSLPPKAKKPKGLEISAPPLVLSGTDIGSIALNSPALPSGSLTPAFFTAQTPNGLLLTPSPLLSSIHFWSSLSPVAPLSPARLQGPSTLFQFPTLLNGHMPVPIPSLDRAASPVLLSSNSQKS
The conditions noted are these: protein: recombinant; tags: N-terminal GST; dsDNA, one strand shown. An outline of the steps:
as §1

A further test concerns the target T5, ELK4 (Homo sapiens, UniProt P28324-2 1-405).
T5 sequence: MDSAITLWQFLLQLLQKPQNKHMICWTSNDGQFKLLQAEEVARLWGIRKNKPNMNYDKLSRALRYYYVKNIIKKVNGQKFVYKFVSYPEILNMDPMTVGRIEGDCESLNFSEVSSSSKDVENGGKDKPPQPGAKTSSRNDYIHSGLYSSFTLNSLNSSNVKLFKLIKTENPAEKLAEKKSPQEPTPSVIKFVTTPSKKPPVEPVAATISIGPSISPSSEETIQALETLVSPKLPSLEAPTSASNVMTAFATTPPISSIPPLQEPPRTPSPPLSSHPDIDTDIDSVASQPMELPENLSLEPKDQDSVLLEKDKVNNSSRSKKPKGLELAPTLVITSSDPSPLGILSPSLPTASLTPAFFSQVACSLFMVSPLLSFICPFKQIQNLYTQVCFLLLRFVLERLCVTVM
The conditions noted are these: protein: recombinant; tags: N-terminal GST; dsDNA, one strand shown. The gist of the method:
as §1

The next test addresses CRX (Homo sapiens, UniProt O43186 1-299). The conditions noted are these: protein: recombinant; tags: N-terminal GST; dsDNA, one strand shown. An outline of the steps: as §1
A further test concerns the target T6, ELF5 (Homo sapiens, UniProt Q9UKW6-2 1-255).
T6 sequence: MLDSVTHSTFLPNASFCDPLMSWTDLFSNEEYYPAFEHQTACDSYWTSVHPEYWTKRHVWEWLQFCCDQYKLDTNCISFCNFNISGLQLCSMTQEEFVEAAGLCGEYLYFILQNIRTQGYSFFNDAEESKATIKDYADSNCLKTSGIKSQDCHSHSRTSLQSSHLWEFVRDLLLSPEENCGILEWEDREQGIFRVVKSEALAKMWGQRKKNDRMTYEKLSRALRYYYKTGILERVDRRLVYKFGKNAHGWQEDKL
The conditions noted are these: protein: recombinant; tags: N-terminal GST; dsDNA, one strand shown. The gist of the method:
as §1

In the next test the target is T7, ETV2 (Homo sapiens, UniProt O00321 1-342).
T7 sequence: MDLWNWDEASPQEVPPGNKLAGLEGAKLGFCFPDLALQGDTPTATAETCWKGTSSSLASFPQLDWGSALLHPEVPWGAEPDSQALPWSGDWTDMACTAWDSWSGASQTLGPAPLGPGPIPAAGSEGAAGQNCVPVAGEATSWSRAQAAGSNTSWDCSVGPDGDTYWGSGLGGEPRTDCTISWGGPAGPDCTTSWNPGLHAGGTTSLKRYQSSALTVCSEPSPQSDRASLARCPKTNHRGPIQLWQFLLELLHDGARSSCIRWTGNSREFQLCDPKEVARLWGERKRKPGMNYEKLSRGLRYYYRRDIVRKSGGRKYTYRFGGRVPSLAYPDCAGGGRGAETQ
The conditions noted are these: protein: recombinant; tags: N-terminal GST; dsDNA, one strand shown. An outline of the steps:
as §1

Another test addresses T8, SPDEF (Homo sapiens, UniProt O95238 1-335).
T8 sequence: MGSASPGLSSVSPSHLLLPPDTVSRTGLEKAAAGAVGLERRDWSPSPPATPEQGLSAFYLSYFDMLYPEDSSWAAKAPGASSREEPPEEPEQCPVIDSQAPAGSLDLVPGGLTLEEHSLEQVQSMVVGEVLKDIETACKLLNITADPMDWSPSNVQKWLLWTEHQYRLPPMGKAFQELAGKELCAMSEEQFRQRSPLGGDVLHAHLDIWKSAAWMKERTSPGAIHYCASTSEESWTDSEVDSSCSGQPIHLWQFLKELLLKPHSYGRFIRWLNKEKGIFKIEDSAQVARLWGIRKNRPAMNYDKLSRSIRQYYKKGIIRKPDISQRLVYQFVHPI
The conditions noted are these: protein: recombinant; tags: N-terminal GST; dsDNA, one strand shown. The gist of the method:
as §1

The target of the next test is T9, GABPA (Homo sapiens, UniProt Q06546 1-454).
T9 sequence: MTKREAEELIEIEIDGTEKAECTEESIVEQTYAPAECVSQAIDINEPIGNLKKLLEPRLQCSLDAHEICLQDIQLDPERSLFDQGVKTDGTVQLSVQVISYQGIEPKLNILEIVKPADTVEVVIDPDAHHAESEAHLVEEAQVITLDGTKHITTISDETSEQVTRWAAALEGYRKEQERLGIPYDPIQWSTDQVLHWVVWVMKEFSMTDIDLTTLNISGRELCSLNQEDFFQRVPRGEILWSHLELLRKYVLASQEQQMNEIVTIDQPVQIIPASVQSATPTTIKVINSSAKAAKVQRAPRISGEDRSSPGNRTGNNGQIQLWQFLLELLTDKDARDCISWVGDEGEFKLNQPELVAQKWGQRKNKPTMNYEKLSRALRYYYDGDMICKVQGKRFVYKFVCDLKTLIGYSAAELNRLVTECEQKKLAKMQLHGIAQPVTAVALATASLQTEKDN
The conditions noted are these: protein: recombinant; tags: N-terminal GST; dsDNA, one strand shown. The gist of the method: as §1

The target in the next test is T10, ETS2 (Homo sapiens, UniProt P15036 1-469).
T10 sequence: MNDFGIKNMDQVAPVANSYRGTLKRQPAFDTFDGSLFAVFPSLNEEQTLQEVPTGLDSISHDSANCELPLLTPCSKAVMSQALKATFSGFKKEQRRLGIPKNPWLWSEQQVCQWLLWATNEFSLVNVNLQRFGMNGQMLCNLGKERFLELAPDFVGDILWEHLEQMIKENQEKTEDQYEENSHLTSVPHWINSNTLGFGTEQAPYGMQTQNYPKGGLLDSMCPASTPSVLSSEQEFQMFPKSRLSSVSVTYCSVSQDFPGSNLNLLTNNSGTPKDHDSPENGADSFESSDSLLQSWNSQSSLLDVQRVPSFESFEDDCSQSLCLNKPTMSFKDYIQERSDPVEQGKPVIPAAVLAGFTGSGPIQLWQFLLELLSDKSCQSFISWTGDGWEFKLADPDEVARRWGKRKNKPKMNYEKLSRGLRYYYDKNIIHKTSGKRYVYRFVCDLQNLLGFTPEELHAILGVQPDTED
The conditions noted are these: protein: recombinant; tags: N-terminal GST; dsDNA, one strand shown. An outline of the steps: as §1

Chain of HSF1 (Q00613 whole entry, the tested form may be a part): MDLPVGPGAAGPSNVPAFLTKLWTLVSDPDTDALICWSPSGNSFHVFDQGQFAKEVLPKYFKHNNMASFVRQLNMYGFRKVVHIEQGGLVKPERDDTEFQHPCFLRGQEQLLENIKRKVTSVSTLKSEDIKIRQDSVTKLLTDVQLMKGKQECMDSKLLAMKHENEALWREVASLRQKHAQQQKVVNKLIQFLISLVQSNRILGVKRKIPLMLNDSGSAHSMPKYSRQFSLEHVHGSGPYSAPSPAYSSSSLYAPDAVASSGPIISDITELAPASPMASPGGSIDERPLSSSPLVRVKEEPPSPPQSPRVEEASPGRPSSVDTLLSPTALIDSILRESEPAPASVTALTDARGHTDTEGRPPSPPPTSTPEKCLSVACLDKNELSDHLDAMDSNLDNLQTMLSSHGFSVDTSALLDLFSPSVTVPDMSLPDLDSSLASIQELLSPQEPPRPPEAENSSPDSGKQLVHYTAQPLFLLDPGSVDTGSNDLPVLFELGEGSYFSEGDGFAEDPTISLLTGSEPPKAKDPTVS
Chain of ELF4 (Q99607 whole entry): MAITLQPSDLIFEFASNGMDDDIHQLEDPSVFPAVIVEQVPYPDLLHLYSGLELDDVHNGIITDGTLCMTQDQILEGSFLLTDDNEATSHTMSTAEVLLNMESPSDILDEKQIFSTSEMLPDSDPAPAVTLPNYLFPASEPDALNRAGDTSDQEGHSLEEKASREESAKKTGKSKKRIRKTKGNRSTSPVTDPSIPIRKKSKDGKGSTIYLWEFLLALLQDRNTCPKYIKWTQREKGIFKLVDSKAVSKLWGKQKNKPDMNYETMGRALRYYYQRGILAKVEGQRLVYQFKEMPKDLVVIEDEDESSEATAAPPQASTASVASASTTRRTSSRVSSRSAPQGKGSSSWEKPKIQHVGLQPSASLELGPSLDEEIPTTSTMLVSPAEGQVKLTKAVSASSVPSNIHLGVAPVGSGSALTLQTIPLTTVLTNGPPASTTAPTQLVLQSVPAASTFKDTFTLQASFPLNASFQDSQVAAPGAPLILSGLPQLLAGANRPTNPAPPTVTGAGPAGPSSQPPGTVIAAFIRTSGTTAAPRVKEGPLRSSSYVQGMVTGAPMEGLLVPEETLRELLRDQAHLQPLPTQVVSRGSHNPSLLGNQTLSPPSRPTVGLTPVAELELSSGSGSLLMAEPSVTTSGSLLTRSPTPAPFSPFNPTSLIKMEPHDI
Chain of CRX (O43186 whole entry): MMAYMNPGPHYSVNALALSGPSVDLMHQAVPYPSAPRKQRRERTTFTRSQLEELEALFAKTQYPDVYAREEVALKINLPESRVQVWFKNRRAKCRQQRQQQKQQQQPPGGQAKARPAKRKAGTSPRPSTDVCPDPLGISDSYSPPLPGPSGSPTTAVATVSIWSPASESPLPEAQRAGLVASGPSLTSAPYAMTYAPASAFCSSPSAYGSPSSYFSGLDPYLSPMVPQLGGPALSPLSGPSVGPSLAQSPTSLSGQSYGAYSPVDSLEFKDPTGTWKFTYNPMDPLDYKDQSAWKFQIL

As to ACGAAG, the binding signal with HSF1 was 1.06 fold enrichment (6-mer frequency, TF over GST control); with ELF4, 1.01 fold enrichment (6-mer frequency, TF over GST control); with ERF it was 1.02 fold enrichment (6-mer frequency, TF over GST control); in the test with ETV3L it was 1 fold enrichment (6-mer frequency, TF over GST control); with ETV7, 1.07 fold enrichment (6-mer frequency, TF over GST control).

As to AGATAT, the binding signal in the test with ELK3 was 1 fold enrichment (6-mer frequency, TF over GST control); in the test with HSF1 it was 1.1 fold enrichment (6-mer frequency, TF over GST control); with ELK4, 1.04 fold enrichment (6-mer frequency, TF over GST control); in the test with CRX, 1.06 fold enrichment (6-mer frequency, TF over GST control); in the test with ELF5, 1.06 fold enrichment (6-mer frequency, TF over GST control).

GAATAG: the binding signal with HSF1 is 1.11 fold enrichment (6-mer frequency, TF over GST control); in the test with ELK4, 1.02 fold enrichment (6-mer frequency, TF over GST control); in the test with ETV2, 1.03 fold enrichment (6-mer frequency, TF over GST control); with ERF it was 1.08 fold enrichment (6-mer frequency, TF over GST control); with SPDEF, 1.02 fold enrichment (6-mer frequency, TF over GST control).

As for GCCTAG, the binding signal in the test with GABPA is 1.02 fold enrichment (6-mer frequency, TF over GST control); with HSF1 it was 1.21 fold enrichment (6-mer frequency, TF over GST control); in the test with ELK4, 1.03 fold enrichment (6-mer frequency, TF over GST control); with ETV2 it was 1.08 fold enrichment (6-mer frequency, TF over GST control); with ERF it was 1.06 fold enrichment (6-mer frequency, TF over GST control); with ETS2, 1 fold enrichment (6-mer frequency, TF over GST control). For the same sequence, the binding signal with ETV7 was 1 fold enrichment (6-mer frequency, TF over GST control).
